SMN2 splice up – increases expression of the SMN2 splice variant; HEK293 SMN2-luciferase splicing reporter, luminescence, 30-36 h; Potency, µM (doses to about 46.1 µM), inactives show top-dose activity change, positive = activation, usual class: activators; hit rate 2.8% among 210,000; AID 1458; also: % of control where 0% means no effect; nearly all actives have a fitted effect of over 55% in size
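HEK293 cells carry an SMN2 minigene-luciferase reporter in which exon 7 inclusion puts luciferase in frame. Cells were seeded at 2000 cells/well, attached for 10-12 hours, then exposed to compounds for 30-36 hours at 37C before ONE-Glo luminescence.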
Rab9 prom act – activates the Rab9 promoter. Huh7 Rab9 promoter-luciferase reporter, luminescence, 24 h. Potency, µM (series often up to 9.22 µM), for the others: at the top dose activation, negative = inhibition, most hits filed as activators. hit rate 2.8% among 320,000; also: % of control where 0% means no effect; nearly all actives have a fitted effect of over 60% in size
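Using Huh7 cells stably transfected with Rab9 promoter–luciferase, compounds were incubated 24 h at 37 °C, 5% CO2; luciferase luminescence was read 10 min after reagent addition.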
NPC1 promoter act – NPC1 promoter activation. Potency, µM (highest dose often 9.22 µM), inactives show at the highest dose activation, hits mostly activators. Huh7 NPC1 promoter luciferase reporter, 24 h. AID 485313. hit rate 2.4% among 320,000; also: % of control where 0% means no effect; nearly all actives have a fitted effect of over 60% in size
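Readout is luciferase luminescence, reflecting NPC1 promoter activation in stably transfected Huh7 cells after 24 h compound exposure at 37 °C in reduced-serum medium with 10% FBS.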
FLuc counter – firefly luciferase modulation, counter-screen for miR-21 project. P08659. purified FLuc, Km substrates, luminescence inhibition. Potency, µM (titrated, usually from 57.5 µM), without a hit: at the highest dose activity change, negative = inhibition, usual class: inhibitors. hit rate 6.9% among 360,000;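 also: plate controls were vehicle for no effect and reference inhibitor for full effect; nearly all actives have a fitted effect of over 55% in size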
Target sequence (P08659 whole entry, looked up): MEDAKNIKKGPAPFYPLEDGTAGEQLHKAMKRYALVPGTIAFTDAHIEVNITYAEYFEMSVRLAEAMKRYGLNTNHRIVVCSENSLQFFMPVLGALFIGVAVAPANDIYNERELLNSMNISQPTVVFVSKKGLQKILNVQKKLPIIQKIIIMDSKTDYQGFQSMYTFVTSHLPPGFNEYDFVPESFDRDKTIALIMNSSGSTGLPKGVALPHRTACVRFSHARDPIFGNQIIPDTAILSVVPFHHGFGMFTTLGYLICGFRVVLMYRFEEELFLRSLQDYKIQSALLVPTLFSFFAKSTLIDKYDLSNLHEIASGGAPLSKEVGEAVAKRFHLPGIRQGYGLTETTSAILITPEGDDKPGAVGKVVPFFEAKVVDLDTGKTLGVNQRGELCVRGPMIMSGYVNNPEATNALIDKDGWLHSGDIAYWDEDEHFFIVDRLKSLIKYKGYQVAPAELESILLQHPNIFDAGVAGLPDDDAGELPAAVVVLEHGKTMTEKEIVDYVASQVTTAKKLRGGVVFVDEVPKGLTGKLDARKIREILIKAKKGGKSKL
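Purified P. pyralis luciferase (10nM final) with 10uM D-luciferin and 10uM ATP (Km levels) in 50mM Tris acetate pH 7.5, 10mM Mg acetate, 0.01% Tween-20, 0.05% BSA; qHTS 6-point titration, ~60 µM downward; luminescence read.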
KinaseGlo FLuc – blocks Kinase-Glo luciferase, a counter-screen artifact; Kinase-Glo luciferase, ATP luminescence, 8 min; Potency, µM (top dose mostly 38.3 µM), for inactives: at the highest dose activity change, negative = inhibition, actives largely listed as inhibitors; hit rate 0.28% among 200,000; also: % is scaled to controls: 0 for no effect and ±100 for the full control effect; nearly all actives have a fitted effect of over 60% in size
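Compounds were added to a substrate mix at pH 7.2 (50 mM imidazole, 10 uM ATP, within the enzyme's linear range), followed by Kinase-Glo detection reagent; luminescence was measured after 8 minutes at ambient temperature.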
Starred values were filed as active, the others as inactive; ? = inconclusive; / = not tested or not shown; [ ] = remark or other dose. Most compounds without a hit are left out; they make up all but 7.3% or so of the library. Calls follow the shape of the dose curve; as a rule, active = well fitted curve in the direction sought with a large enough effect; inconclusive = small, poorly fitted or top-dose-only effect, or another doubt; inactive = no such curve, though single readings can be large; an effect the other way counts as inactive or inconclusive. Potency is read from the fitted curve at half-maximal effect.

SMILES | SMN2 splice up | Rab9 prom act | NPC1 promoter act | FLuc counter | KinaseGlo FLuc
O=C(Nc1cccc(-c2nc3cccnc3s2)c1)c1cccnc1Cl | / | 23% | 22% | 17µM* | /
Cc1ccc2nc(Cc3ccc(N)cc3)oc2c1 | ? | 3.2µM* | 3.5µM* | 13µM* | 1%
Cc1ccc(/C=N/N2CCN(c3ccccn3)CC2)cc1 | 18% | ? | 30% | 9.5µM* | 3%
O=C(Nc1cccc(Cl)c1)Nc1cccc(C(=O)O)c1 | / | 0.35µM* | 0.32µM* | 0.48µM* | /
O=C(O)CCCSc1ccccc1 | -17%[9.22 µM] | / | / | / | -5%[7.66 µM]
Cc1ccc(C(=O)Nc2cnc3sc(C)nn3c2=O)cc1 | 13µM* | ? | ? | -6%[2.3 µM] | -4%
CCOC(=O)c1cc(-c2ccccc2)sc1NC(=O)C(C)C | -10% | -2% | 1% | -1% | 2%
O=C(Nc1nnc(C2CC2)s1)c1cccs1 | / | 3.2µM* | 2.8µM* | ? | /
COc1ccc(C(=O)c2coc3ccc(OC(C)=O)cc23)cc1 | / | 15% | ? | 9.5µM* | /
O=C(c1ccc(-c2ccccc2Cl)o1)N1CCC1 | / | ? | ? | 17µM* | /
O=C(OCC(=O)c1cccs1)c1ccccc1 | -6% | 11% | 21% | 0.95µM* | 8.9µM*
Clc1ccc(-n2ncc3c(NCCCn4ccnc4)ncnc32)cc1 | 22% | ? | ? | 11µM* | 0%
COc1cc(/C=C2\SC(=S)N(CC(=O)O)C2=O)ccc1OS(=O)(=O)c1ccc(C)cc1 | / | -13% | 6% | -16% | /
CC(C)c1ccc(S(=O)(=O)N2CCC(N3CCN(Cc4ccccc4)C(=O)C3=O)CC2)cc1 | / | / | / | -2% | /
COc1cc2c(cc1OC)C(COc1ccc3c(C)cc(=O)oc3c1)N(C(=O)Cc1ccccc1)CC2 (stereo unspecified) | 19% | / | / | 1% | /
Cc1ccc(N2CCN(Cc3nnc(-c4ccc5c(c4)OCO5)o3)CC2)c(C)c1 | 0% | / | / | -3% | /
CCn1c(-c2ccccc2O)n[nH]c1=S | -10% | 2% | 4% | 0% | -7%
CCc1ccc(/C=N/NC(=O)Cc2cccn2C)cc1 | / | ? | ? | 24µM* | /
COc1ccc(CCN2CCC(CNC(=O)c3cnn(-c4ccc(C)cc4)c3C3CCN(C(=O)OC(C)(C)C)CC3)CC2)cc1 | / | / | / | -5% | /
Cc1ccc(CCNC(=O)CN(c2ccc(C(C)C)cc2)S(=O)(=O)c2c(C)nn(C)c2C)cc1 | -12% | / | / | 0% | /
CCC(Sc1nncn2c1cc1occc12)C(=O)Nc1ccc(C)c(Cl)c1 (stereo unspecified) | / | / | / | -3% | /
Nc1cccc(-c2cn3cccnc3n2)c1 | 7% | 25% | 5% | -19% | -2%
Cc1cc(C)c2c(n1)nn1c(NCCCn3ccnc3)cc(C)nc21 | 33% | -1% | -2% | 2% | -2%
Cc1cc(C)c2c(N)c(C(=O)N/N=C/c3ccccc3)sc2n1 | / | 1.8µM* | 1.8µM* | 3.4µM* | /
COc1ccc(CCNC(=O)c2ccc(Cl)cc2Cl)cc1 | -17% | -2% | 0% | 17µM* | 0%
SMILES | SMN2 splice up | Rab9 prom act | NPC1 promoter act | FLuc counter | KinaseGlo FLuc
CC(C)c1ccc(O)c(O)c(=O)c1 (tested in a mixture with another compound) | -8%[9.22 µM] | / | / | / | 0%[7.66 µM]
CC1CN(c2ncnc3c2cnn3-c2ccc(Cl)cc2)CC(C)O1 (stereo unspecified) | ? | 1µM* | 1.1µM* | 3µM* | 0%
O=C(Nc1ccc(-c2nc3ccccc3[nH]2)cc1)c1c(F)c(F)c(F)c(F)c1F | -2% | -5% | -5% | -1% | 2%
Cc1cc(C=C(C#N)C#N)c(C)n1-c1ccccc1 | -9% | ? | ? | 4.8µM* | -1%
CN1CCN(c2nc(-c3cc4ccccc4o3)cs2)CC1 | 13µM* | ? | ? | 4.8µM* | -1%
O=C(N/N=C\c1c[nH]c2ccccc12)c1ccc(O)cc1 | / | 17% | 22% | 15µM* | /
Cc1ccc(-n2cc(-c3ccccc3)nc2S(=O)(=O)CC(=O)Nc2ccc(F)cc2)cc1 | 10% | / | / | ? | /
Cc1ccccc1OCC1CO1 (stereo unspecified) | -14% | / | / | / | /
CCc1cccc(C)c1NC(=O)Cn1nc(C)c2nn(-c3ccc(Cl)cc3)c(C)c2c1=O | / | / | / | 5% | /
CSc1ccccc1C(=O)Nc1ccc2c(c1)CCC2 | / | 2%[1.84 µM] | ? | 15µM* | /
CCc1ccc(NC(=O)C2CCCN2C(=O)NC2CCCCC2)cc1 (stereo unspecified) | / | 5% | 0% | 0% | /
O=C(NNC(=S)NC(=O)c1ccccc1)c1ccc(O)cc1 | / | -2% | -3% | 3% | /
O=C(c1ccco1)N1CCN(C(=O)c2ccc(COc3ccc4c(c3)CCC4)o2)CC1 | 14% | ? | 19% | ? | -5%
COc1ccc2c(c1)CCc1c(C(=O)NCc3cccnc3)noc1-2 | -1% | 15% | 26% | ? | 0%
Cc1ccc(SC[C@H](c2ccccc2)N2CCN(C)CCC2=O)cc1 | / | 2.8µM* | ? | 15µM* | /
O=C(Cc1cccs1)Nc1nnc(SCc2ccc(Br)cc2)s1 | -3% | -1% | -1% | 17µM* | 1%
CCOc1ccc(C(=O)Nc2ncccc2Cl)cc1 | / | ? | ? | 15µM* | -6%
Cc1c(C(=O)NNC(=O)c2csc(N3CCOCC3)n2)oc2ccccc12 | / | 1% | 11% | 27µM* | /
Cc1ccc(/C=N/N=C/c2ccc(C)cc2)cc1 | ? | ? | ? | 2.4µM* | -3%
Nc1cccc(C(=O)OCC(=O)c2ccccc2)c1 | 10µM* | 3.5µM* | 3.2µM* | 1.3µM* | -17%
C[N+](C)(C)CCN(Cc1cccs1)c1ccccn1 | -13%[9.22 µM] | / | / | / | -7%[7.66 µM]
CCc1nnc2c(N3CCN(c4cccc(C)c4)C(C)C3)nc3ccccc3n12 (stereo unspecified) | / | / | / | 3% | /
Cc1nc(-c2ccc(S(=O)(=O)N3CCN(c4cccc(Cl)c4)CC3)cc2)co1 | / | / | / | -2% | /
